# The sample as a whole holds a higher share of hits than the screen did.
# HT1080NT lethal = kills 2HG-producing HT-1080-NT fibrosarcoma cells; HT-1080-NT fibrosarcoma viability, CellTiter-Glo ATP luminescence, 48 h; Potency, µM (series often up to 46.1 µM), for the others: top-dose activity, negative = less viability, usual class: cytotoxic; 1.6% of 360,000 active;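 further: NT is the 2HG producing partner of a matched IDH1 knockdown line; potency means the concentration at half of the fitted maximal effect; 0% = DMSO-treated cells and -100% = media-only wells without cells; nearly all actives have a fitted effect of over 55% in size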
#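 HT-1080-NT fibrosarcoma cells (2HG-overproducing), 750 cells/well in RPMI with 5% FBS, dosed after 2 h and incubated 48 h at 37C. CellTiter-Glo luminescence normalized to DMSO and no-cell wells; concentration-response curves fitted and classed.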
# TDP1 cell CPT = DT40-hTDP1 cell growth loss with CPT; chicken DT40 Tdp1-/-;hTDP1 cells + 20 nM CPT, ATP luminescence, 48 h; Potency, µM (doses to about 46.2 µM), for inactives: top-dose activity change, negative = growth inhibition, usual class: inhibitors; 12% of 420,000 active; AID 686979; further: potency means the concentration at half of the fitted maximal effect; nearly all actives have a fitted effect of over 55% in size
#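 Cell growth measured by CellTiter-Glo luminescence after a minimum 48 h, 37 C compound exposure with 20 nM CPT in Tdp1-knockout DT40 cells stably expressing hTDP1, seeded 400/well; qHTS titration format.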
# HT1080 IDH1KD tx = kills HT-1080 cells with IDH1 knockdown | Potency, µM (doses to about 46.1 µM), without a hit: at the top dose activity, negative = toxicity, actives largely listed as cytotoxic | HT-1080 IDH1 knockdown viability, ATP luminescence, 48 h | 2% of 360,000 active;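 further: potency means the concentration at half of the fitted maximal effect; 0% = DMSO wells and -100% = cell-free medium wells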
#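 After a 2 h attachment period, IDH1KD HT-1080 cells took pin-transferred compound for 48 h at 37 °C; ATP-based luminescence after 10 min room-temperature reagent incubation reported viability.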
# DT40 TDP1 no CPT = qHTS for Inhibitors of human tyrosyl-DNA phosphodiesterase 1 (TDP1): qHTS in cells in absence of CPT | AID 686978, 2013 | 15% of 420,000 active | DT40 Tdp1-/- hTDP1 cells, no CPT, ATP luminescence, 48 h | Potency, µM (titrated, usually from 46.2 µM), without a hit: at the top dose activity change, negative = growth inhibition, usual class: inhibitors; further: potency means the concentration at half of the fitted maximal effect; nearly all actives have a fitted effect of over 55% in size
#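 Seeded 400 DT40-hTDP1 cells/well (vehicle DMSO, no 20 nM CPT); pinned compounds; ≥48 hr at 37 °C; CellTiter-Glo luminescence as viability measure.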
# IL-1B inflam inh = inhibitors of inflammasome signaling (IL-1 beta secretion); AID 743279; THP-1 LPS/ATP IL-1B secretion, AlphaLISA, 16 h; active compounds read low; activity change, % at 57.5 µM; 4.7% of 360,000 active; in the data active means activity change below about -50%; inconclusive means mostly about -30% to -49%
#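 Secreted IL-1B measured by AlphaLISA bead assay after 16 h compound exposure of THP-1 cells; compounds (final up to 57.5 uM) added 1 h before LPS (250 ng/mL) and ATP (1.25 mM) stimulation; lower signal means less secretion.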
# 12-LOX inh = blocks human arachidonate 12S-lipoxygenase. P18054. purified 12hLO, xylenol orange hydroperoxide absorbance. Potency, µM (titrated, usually from 108 µM), for inactives: top-dose activity change, negative = inhibition, most hits filed as inhibitors. 1.1% of 580,000 active. AID 1671190; further: potency means the concentration at half of the fitted maximal effect
# Target sequence (P18054 whole entry, looked up): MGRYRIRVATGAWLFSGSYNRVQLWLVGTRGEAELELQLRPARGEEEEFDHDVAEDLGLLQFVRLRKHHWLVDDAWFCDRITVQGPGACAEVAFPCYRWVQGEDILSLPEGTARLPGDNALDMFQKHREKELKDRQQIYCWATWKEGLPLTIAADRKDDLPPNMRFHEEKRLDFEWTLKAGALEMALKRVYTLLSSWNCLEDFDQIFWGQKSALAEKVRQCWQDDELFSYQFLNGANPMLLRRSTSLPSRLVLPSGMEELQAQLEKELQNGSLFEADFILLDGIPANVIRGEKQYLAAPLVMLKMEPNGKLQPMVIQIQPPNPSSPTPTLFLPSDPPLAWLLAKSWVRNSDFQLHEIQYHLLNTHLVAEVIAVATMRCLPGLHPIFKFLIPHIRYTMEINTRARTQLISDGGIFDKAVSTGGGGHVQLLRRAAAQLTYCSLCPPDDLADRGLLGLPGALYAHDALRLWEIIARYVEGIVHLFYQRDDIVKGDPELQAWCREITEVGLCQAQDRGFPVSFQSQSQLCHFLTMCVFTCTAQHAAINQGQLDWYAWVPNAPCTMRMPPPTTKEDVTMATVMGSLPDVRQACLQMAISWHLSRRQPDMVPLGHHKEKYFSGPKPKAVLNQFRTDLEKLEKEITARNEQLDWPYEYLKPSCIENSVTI
#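 Purified human 12hLO at 150 nM in 25 mM Hepes, 0.01% Triton X-100, pH 7.0, preincubated 15 min at room temperature with compound. Reaction started with 40 uM arachidonic acid, 30 min at room temperature. Hydroperoxide measured by Fe-xylenol orange, 573/405 nm absorbance ratio.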
# Starred values were filed as active, the others as inactive; i = inactive; ? = inconclusive; / = no result shown; [ ] = remark or other dose. Unless noted, the call rests on the fitted dose curve; in most records, active means well fitted curve in the direction sought with a large enough effect; inconclusive means small, poorly fitted or top-dose-only effect, or another doubt; inactive means no such curve, though single readings can be large; an effect the other way counts as inactive or inconclusive. Unless noted, on the % scale 0 is the no-effect control and ±100 the full control effect.
SMILES,HT1080NT lethal,TDP1 cell CPT,HT1080 IDH1KD tx,DT40 TDP1 no CPT,IL-1B inflam inh,12-LOX inh
CCCn1c(O)c(N=NC(=O)c2ccco2)c2ccccc21,20%,13µM*,15%,12µM*,-8,4%
Clc1ccc(-c2cnc([C@@H]3COCCN3Cc3ccccn3)[nH]2)cc1,/,/,/,/,/,3%[176 µM]
O=C(Nc1cccnc1)c1ccc(CSc2ccc(Cl)cc2)cc1,/,/,/,/,/,-25%
Cc1cc(O)ccc1-c1ccc2nncn2c1,-5%,16µM*,19%,-1%,27,-22%
CC1CCCCN1S(=O)(=O)c1ccc(C(=O)Nc2sc3c(c2C(N)=O)CC(C)(C)NC3(C)C)cc1 (stereo not given),/,26µM*,/,?,/,-10%
Cc1cccc(NC(=O)Cn2c(O)c(N=NC(=O)c3ccccc3O)c3ccccc32)c1,?,-5%,?,4.6µM*,5,-20%
CC[C@@H]1C(=O)[C@H](Cc2ccccc2)[C@H]2CCCC(=O)N3CC[C@@H]1[C@@H]23,10%,-5%,10%,?,10,?
COc1cn(-c2ccccc2)nc1C(=O)Nc1ccccc1,-1%,4%,-22%,-29%,-55*,-10%
NC(=O)CC(NC(=O)c1ccccc1)c1ccc(N2CCC(Br)CC2)c([N+](=O)[O-])c1 (stereo not given),9%,18µM*,9%,10µM*,5,-12%
CC(C)c1ccc(Nc2n[nH]c(=S)s2)cc1,?,-22%,20%,-29%,55,6.3µM*
COc1ccc(Nc2nc3c(S(=O)(=O)c4ccccc4)nnn3c3ccc(Cl)cc23)c(OC)c1,/,-16%,/,-8%,/,-21%
O=C(NNC(=O)c1cccc2ccccc12)c1ccccc1O,-11%,15µM*,?,?,83,/
Cc1ccc(NC(=O)c2cnc(N3CCCCC3)c3ccccc23)cc1,/,/,/,/,/,-12%
COc1ccccc1CNC(=O)COC(=O)c1cccnc1SCC(=O)NCc1ccccc1OC,1%,?,-6%,?,15,-24%
CCc1nc(-c2c3n(c(=O)n(Cc4cccc(OC)c4)c2=O)CCCC3)no1,/,/,/,/,/,-8%
COC(=O)C1(C(=O)OC)C2CCCCC2N(S(=O)(=O)c2ccc(C)cc2)[C@@H]1CC(C)=O (stereo not given in full),-3%,-13%,-2%,-6%,0,6%
CCCNC(=O)N1CCC(n2c(C)cnc2C2CCOCC2)CC1,/,/,/,/,/,26%
CCC(C)(C)C1CCc2c(sc(N)c2C#N)C1 (stereo not given),/,/,/,/,/,28µM*
CCOc1ccccc1NC(=O)c1c(NC(=O)c2cccc(C)c2)sc2c1CCCC2,/,?,/,23µM*,/,0%
COc1ccc(N2C(=O)CCS2(=O)=O)cc1S(=O)(=O)N(C)CCc1ccncc1,/,/,/,/,/,20%
C/C(=N\NC(=O)CCCNc1ccccc1)c1ccncc1,12%,2%,3%,-21%,0,-13%
CNC(=O)CCc1cn(Cc2ccccc2C)c2ccccc12,/,/,/,/,/,6%
Cc1cccc(-c2nc(CCN(C)S(=O)(=O)c3ccc(C)c4nsnc34)no2)c1,/,/,/,/,/,-10%
S=C(NCCc1ccccc1)N1CCC2CC1c1c(Cl)cccc12 (stereo not given),-1%,?,-1%,16µM*,-7,?
CC1=NN(C(N)=S)C(=O)C1N=Nc1ccccc1C(=O)O (stereo not given),0%,-5%,-8%,-12%,-4,-9%
SMILES,HT1080NT lethal,TDP1 cell CPT,HT1080 IDH1KD tx,DT40 TDP1 no CPT,IL-1B inflam inh,12-LOX inh
Cc1c(C(=O)OC2CCCCCC2)[nH]c2c1C(=O)CC(c1ccccc1)C2 (stereo not given),/,3.3µM*,/,3.7µM*,/,-17%
COc1ccc(-c2noc(CNC(=O)COc3cc(C)cc(C)c3C)n2)cc1,/,/,/,/,/,-12%
Cc1ccc2c(c1)c1c(n2CC(O)Cn2c(C)nc3ccccc32)CCCC1 (stereo not given),?,23µM*,?,?,-11,?
CCOC(=O)C1CCCN(S(=O)(=O)CCNC(=O)c2ccc3c(c2)OCO3)C1 (stereo not given),3%,-1%,4%,-6%,-73*,0%
N#Cc1nc(-c2ccc(S(=O)(=O)N3CCCC3)cc2)oc1NCc1cccnc1,/,/,/,/,/,3%
CCCCn1c(=O)[nH]c(=O)c2c1nc(CCc1ccccc1)c(=O)n2Cc1ccccc1,/,/,/,/,/,-23%
CN(C)Cc1cc(C(F)(F)F)ccc1C(O)(c1ccccc1)c1ccccc1,-15%,?,-2%,?,-75*,-23%
CCOc1ccc(C(=O)Nc2sc(C(=O)OC(C)C)c(C)c2C#N)cc1,/,/,/,/,/,10%
O=C(Nc1cccc(-c2nc3ncccc3o2)c1)c1cc2ccccc2o1,-17%,21µM*,-14%,23µM*,25,-19%
CCCS(=O)(=O)N1CCN(S(=O)(=O)c2ccccc2[N+](=O)[O-])CC1,12%,0%,22%,-1%,-1,12%
CC(C)(C)Cc1c(-c2ccco2)nc2ccc(Cl)cn12,15%,26µM*,7%,-85%,34,?
Cc1ccc(S(=O)(=O)N2CCN(CCNC(=O)C(=O)Nc3ccc(F)cc3)CC2)cc1,?,1%,?,?,-15,18%
O=C(Cc1ccc(Cl)cc1)NCC(=O)N1CCN(c2ccccc2)CC1,?,29µM*,?,23µM*,0,-1%
N#CCCN1CCN(CCC#N)c2ccccc21,1%,3%,2%,-1%,-7,28µM*
OC(c1ccccc1)(c1nc(-c2cccc(C(F)(F)F)c2)cs1)C(F)(F)F (stereo not given),23µM*,?,16µM*,?,-30,-24%
